Bioassay records: PubChem BioAssay, The Scripps Research Institute Molecular Screening Center
Only some compounds are listed: those with a hit (about 3.4% of all), similar ones and a draw of the others.
pPAFAH FP inh: pPAFAH (human) enzyme inhibition; recombinant pPAFAH, FP-rhodamine probe fluorescence polarization; inhibition, % at 3.39 µM; actives 1.5% (n = 330,000);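 active = inhibition above the mean inhibition across the screen plus 3 SD, cut at about 25% in these data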;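 note: inhibitors block binding of the rhodamine activity-based probe so polarization drops; 0% = enzyme with DMSO and 100% = wells lacking pPAFAH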
PAFAH1B3 FP inh: inhibitors of human PAFAH1B3 | Q15102 | recombinant PAFAH1B3, FP-rhodamine probe, fluorescence polarization | inhibition, % at 3.39 µM | actives 0.28% (n = 340,000) | AID 492972;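 active = inhibition above the screen-wide average of all tested compounds plus 3 SD, cut at about 25% in these data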;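 note: 0% = enzyme with DMSO only and 100% = wells lacking PAFAH1B3 protein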
Target sequence (Q15102 whole entry, looked up): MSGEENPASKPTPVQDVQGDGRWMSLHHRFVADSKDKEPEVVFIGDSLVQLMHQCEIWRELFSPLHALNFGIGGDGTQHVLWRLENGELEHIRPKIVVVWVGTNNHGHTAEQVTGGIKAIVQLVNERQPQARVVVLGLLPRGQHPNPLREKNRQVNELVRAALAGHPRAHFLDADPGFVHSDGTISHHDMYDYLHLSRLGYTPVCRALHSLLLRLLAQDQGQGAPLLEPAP
PAFAH2 FP inh: PAFAH2 (human) inhibition. Q99487. recombinant PAFAH2, FP-rhodamine activity probe, fluorescence polarization. inhibition, % at 3.39 µM. actives 0.99% (n = 340,000). AID 492956;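 active = inhibition above the mean over all tested compounds plus 3 SD, cut at about 30% in these data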;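 note: inhibitors block probe labeling of enzyme so polarization drops; 0% = enzyme with DMSO and 100% = wells lacking PAFAH2 protein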
PP5 primary: blocks human protein phosphatase 5 activity; AID 1987; inhibition, % at 6.7 µM; P53041; actives 0.18% (n = 320,000); purified PP5c, OMFP substrate fluorescence;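 active = inhibition above the campaign's mean inhibition across all tested compounds plus 3 SD, cut at about 9.5% in these data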;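 note: 0% = DMSO only and 100% = 100 µM cantharidin control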
PAFAH1B2 FP inh: inhibitors of human PAFAH1B2; P68402; recombinant PAFAH1B2, FP-rhodamine activity probe, fluorescence polarization; inhibition, % at 3.39 µM; actives 1.2% (n = 340,000); AID 492953;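 active = inhibition above the mean of all tested compounds plus 3 SD, cut at about 24% in these data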;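 note: 0% = enzyme with DMSO and 100% = wells lacking PAFAH1B2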
Target sequence (P68402 whole entry, looked up): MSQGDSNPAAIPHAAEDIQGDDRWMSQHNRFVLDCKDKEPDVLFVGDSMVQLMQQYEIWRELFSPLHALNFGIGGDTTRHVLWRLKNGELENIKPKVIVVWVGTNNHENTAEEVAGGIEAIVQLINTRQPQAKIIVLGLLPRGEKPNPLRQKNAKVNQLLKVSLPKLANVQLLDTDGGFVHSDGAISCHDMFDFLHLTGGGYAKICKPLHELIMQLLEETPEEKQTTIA
PP1 inh: counter-screen for PP5 inhibitors: inhibitors of human PP1-alpha | actives 0.9% (n = 320,000) | inhibition, % at 6.7 µM | purified PP1alpha, OMFP fluorescence;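 active = inhibition above the mean inhibition of all tested compounds plus 3 SD, computed separately for each screening campaign, cut at about 15% in these data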
* hit, by the source's call; . = no result given.

SMILES	pPAFAH FP inh	PAFAH1B3 FP inh	PAFAH2 FP inh	PP5 primary	PAFAH1B2 FP inh	PP1 inh
CC(CCc1ccco1)NC(=O)CCc1nnc2ccc(NCc3ccccc3Cl)nn12 (configuration not stated)	19.7	5.7	-0.6	-0.1	4.9	13.5
Cc1cc(N2C(=O)C(O)=C(C(=O)c3cc4ccccc4o3)C2c2cccc(Br)c2)no1 (configuration not stated)	12.2	-0.2	0.8	3.6	-0.3	37.2*
O=C(Nc1ccc(Cl)c(Cl)c1)Nc1nccs1	-16.0	-4.5	-16.3	7.3	-3.2	17.5*
Cc1ccccc1OCCC(=O)OCC(=O)NNC(=O)c1cccs1	24.9*	5.5	-3.7	2.2	4.8	1.1
O=C(COC(=O)c1ccc2ccccc2c1)Nc1ncc(C(F)(F)F)cc1Cl	12.8	6.1	9.5	1.9	-5.3	-2.6
Cc1ccc(CN2CCCN(C)CC2)c(C)c1	0.1	4.0	3.8	-0.8	-0.2	0.8
Oc1ccccc1N=Nc1nc(-c2ccccc2)c(-c2ccccc2)[nH]1	11.2	7.1	-4.7	7.4	4.8	17.4*
O=C1CC(SCCc2nc3ccccc3[nH]2)C(=O)N1c1ccc(Cl)cc1 (configuration not stated)	2.4	0.9	-7.3	0.3	31.5*	4.7
COc1ccc(OC)c(Nc2nc(NCc3ccco3)c3ccccc3n2)c1	25.5*	12.7	-0.7	4.2	2.6	10.0
Cc1ccc(C(=O)c2ccccc2C(=O)OCC(=O)N2CCCC2)cc1	-6.9	4.2	0.9	.	1.4	.
Nc1ccc(CSc2ccc(Cl)cc2)cc1	10.9	6.3	1.5	1.1	39.0*	1.5
O=C(O)c1cc(S(=O)(=O)Nc2ccc(N3CCCCC3)cc2)ccc1Cl	13.5	6.0	12.0	0.7	8.7	-1.5
Cc1c(Cl)cnc(NC(=O)COC(=O)CCC(=O)c2cccs2)c1Cl	.	-2.5	-0.1	.	3.5	.
CCCc1ccc(S(=O)(=O)N2CCN(C(C)C(=O)NCc3ccc(OC)cc3)CC2)cc1 (configuration not stated)	-0.1	3.4	4.8	1.2	3.3	-1.7
Cc1sc2ncnc(N3CCN(Cc4ccccc4)CC3)c2c1-c1ccccc1	-0.9	10.4	-1.4	-0.8	8.7	3.5
CN1OC[C@@H]2CN(Cc3ccc(Cl)cc3)[C@H](c3cccc(Br)c3)C[C@@H]21	.	-0.2	-2.5	.	10.3	.
NC(=O)c1ccc(NC(=O)CN2C(=O)NC3(CCCCCCC3)C2=O)cc1	26.4*	11.9	8.0	.	2.6	.
Cc1cc(NC(=O)CSCC(=O)N2CCN(c3ccccc3)CC2)no1	2.0	7.4	3.2	.	10.1	.
CCCNC(=O)Cn1cnc2sc(C(=O)NCCN(CC)CC)c(C)c2c1=O	2.5	3.1	-0.5	4.7	-2.0	16.3*
COc1ccccc1NC(=O)C1CCN(C(=O)NCc2ccccc2)CC1	31.8*	7.7	6.2	3.1	4.6	-5.7
COc1ccc(CC(=O)c2c(O)cc(O)cc2O)cc1OC	25.0*	4.5	-6.7	-1.9	1.1	-3.6
COc1cccc(OC)c1C(=O)OCC(=O)NCc1ccco1	1.5	4.0	-2.1	1.0	7.0	-3.0
CCOC(=O)Nc1ccc(N2CCOCC2)c(S(=O)(=O)N2CCOCC2)c1	6.1	12.3	3.9	3.3	4.4	1.1
O=C(c1ccc2ccccc2n1)N(CCO)Cc1ccccc1	0.8	7.1	10.2	0.2	2.4	4.1
N#C/C(=C(/O)c1ccccc1F)c1nc2cc(C(F)(F)F)ccc2s1	2.0	11.2	24.6	-0.5	82.2*	-0.2
SMILES	pPAFAH FP inh	PAFAH1B3 FP inh	PAFAH2 FP inh	PP5 primary	PAFAH1B2 FP inh	PP1 inh
O=C(CCCNC(=O)c1ccc(Cl)cc1)NCc1ccccc1F	5.8	10.7	-3.9	-0.2	4.7	-1.3
NC(=O)COC(=O)C1c2ccccc2Oc2ccccc21	-4.8	4.3	1.1	-7.6	10.3	4.3
CCN(CC)C(=O)c1c[nH]c2ccc(S(=O)(=O)Nc3cc(C)cc(C)c3)cc2c1=O	28.7*	5.5	0.2	-0.2	7.3	2.0
CC1(NC(=S)NCCCCCCNC(=S)NC2(C)CCS(=O)(=O)C2)CCS(=O)(=O)C1 (configuration not stated)	2.1	4.9	3.8	0.5	1.6	-3.2
CCn1c2ccccc2c2cc(/C=N/NC(=O)c3ccccc3)ccc21	1.9	-8.3	-13.8	1.6	1.3	0.3
Cc1ccc(NC(=O)Cc2ccccc2F)cc1S(=O)(=O)N1CCCCCC1	1.5	0.0	4.9	5.3	-5.1	3.8
O=C(Oc1cccc(Oc2ccccc2)c1)N1CCOCC1	25.3*	6.4	5.3	0.5	4.9	0.6
CCNc1nc(CN2CCOCC2)nc2sc3c(c12)CCC3	-1.0	-0.2	11.9	1.5	2.1	1.1
CC(C(=O)OCC(=O)N1CCN(c2ccccc2)CC1)N1C(=O)c2ccccc2C1=O (configuration not stated)	-1.7	-8.7	-0.2	-0.2	-4.7	0.8
Cc1ccc(-c2cc(C(=O)NC3=NCCS3)c3cc(Br)ccc3n2)o1	17.0	.	.	4.2	.	19.4*
CCc1cc(C(=O)N=Nc2c(O)[nH]c3ccc([N+](=O)[O-])cc23)c2ccccc2n1	33.3*	8.3	0.7	0.6	-2.3	16.0*
CC(NC(=O)COC(=O)c1ccc2ccccc2n1)C1CC2CCC1C2 (configuration not stated)	22.6	9.2	5.3	-0.4	-1.2	2.9
CCCc1cc(=O)oc2cc(OCC(=O)Nc3ccc(S(N)(=O)=O)cc3)ccc12	-0.1	-40.5	-35.1	-2.2	-22.8	1.2
O=C(COc1ccc(Cl)cc1)c1ccc(O)cc1O	-2.1	2.8	-8.5	1.9	26.8*	3.4
OCCCn1c(CCNc2nc(-c3ccc(Cl)cc3)cs2)nc2cc(C(F)(F)F)ccc21	6.9	5.4	5.7	2.5	27.1*	1.2
CCC1(CC)NC(=O)N(CC(=O)Nc2cccc3ccccc23)C1=O	6.2	12.0	3.4	.	-0.6	.
CC12CCC(C1)C(C)(C)C2NS(=O)(=O)c1ccc(F)cc1 (configuration not stated)	-2.0	5.0	4.5	4.6	25.9*	-1.6
Cc1ccc(NS(=O)(=O)c2ccc(C(=O)NCc3cccnc3)cc2)cc1	27.2*	-2.2	2.3	-3.1	-2.7	-0.3
O=S(=O)(Nc1cc2nc3ccccc3nc2n1Cc1ccccc1)c1ccc(Cl)cc1	14.2	62.6*	66.4*	9.5	46.8*	12.6
